Compound activity deposited in PubChem by National Center for Advancing Translational Sciences (NCATS).
An excerpt weighted towards active compounds, which were near 12% of everything screened.
HP1b binding inh – HTS for Inhibitors of HP1-beta Chromodomain Interactions with Methylated Histone Tails. AlphaScreen HP1-beta / biotin-H3K9me3 peptide binding. Chromobox protein homolog 1 (Homo sapiens), P83916. Potency, µM (series often up to 114 µM), usual class: inhibitors. 390,000 compounds, 0.56% hits; further: nearly all actives have a fitted effect of over 70% in size
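Compound inhibition of the preformed complex between 50 nM HP1-beta and 50 nM biotinylated H3K9me3 peptide was read by AlphaScreen. Buffer was PBS pH 7.4 with 0.01% Tween-20. Incubations ran 30 min at room temperature, with 10 ug/mL donor/acceptor beads.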
Sfp inh – qHTS Assay for Inhibitors of Bacillus subtilis Sfp phosphopantetheinyl transferase (PPTase); 4'-phosphopantetheinyl transferase ffp (Bacillus subtilis), Q9F4F7; Biochemical Sfp PPTase activity, qHTS; Potency, µM, usual class: inhibitors; 310,000 compounds, 3.5% hits; AID 1490, 2009;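 further: the enzyme is Sfp with the accession as filed and its product quenches rhodamine fluorescence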
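Sfp 15 nM + cpd, 15 min RT; start w/ rhodamine-CoA 5 uM, BHQ-2-YbbR 12.5 uM (final); 50 mM Hepes pH 7.6, 10 mM MgCl2, 0.01% NP-40, 0.01% BSA; read 525/598 nm at 0 and 30 min.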
TDP1 inh – qHTS Assay for Inhibitors of Tyrosyl-DNA Phosphodiesterase (TDP1); AID 485290, 2010; Potency, µM (top dose mostly 130 µM), actives largely listed as inhibitors; recombinant TDP1, AlphaScreen DNA substrate cleavage; 350,000 compounds, 0.28% hits; further: nearly all actives have a fitted effect of over 40% in size
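Compounds were preincubated with Tdp1 (1 nM final) for 15 min at room temperature before substrate (15 nM final) started a 5 min reaction; beads (10 ug/ml final) were then added for 10 min before AlphaScreen detection.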
JMJD2A Tudor – qHTS Assay for Inhibitors of JMJD2A-Tudor Domain; 390,000 compounds, 4.4% hits; Lysine-specific demethylase 4A (Homo sapiens), O75164; AID 504339, 2011; AlphaScreen JMJD2A-Tudor / H3K4me3 peptide binding; Potency, µM (top dose mostly 114 µM), actives largely listed as inhibitors; further: nearly all actives have a fitted effect of over 50% in size
G9a block – qHTS Assay for Inhibitors of Histone Lysine Methyltransferase G9a | 350,000 compounds, 8.8% hits | Potency, µM (doses to about 102 µM), usual class: inhibitors | G9a H3K9 monomethylation, AlphaScreen, 2 h; further: nearly all actives have a fitted effect of over 75% in size
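Signal arises when biotinylated H3K9 peptide, once monomethylated, bridges streptavidin donor and antibody-captured acceptor beads. Enzyme at 20 nM was preincubated 15 min with test compounds; peptide 500 nM and SAM 20 uM then reacted for 2 h.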
BAZ2B block – qHTS Assay for Inhibitors of BAZ2B | 360,000 compounds, 4.4% hits | AID 504333, 2011 | Bromodomain adjacent to zinc finger domain protein 2B (Homo sapiens), Q9UIF8 | Potency, µM (top dose mostly 114 µM), most hits filed as inhibitors | AlphaScreen BAZ2B-H3K14Ac peptide displacement; further: nearly all actives have a fitted effect of over 60% in size
Target sequence (Q9UIF8 whole entry, looked up, the tested form may be a part): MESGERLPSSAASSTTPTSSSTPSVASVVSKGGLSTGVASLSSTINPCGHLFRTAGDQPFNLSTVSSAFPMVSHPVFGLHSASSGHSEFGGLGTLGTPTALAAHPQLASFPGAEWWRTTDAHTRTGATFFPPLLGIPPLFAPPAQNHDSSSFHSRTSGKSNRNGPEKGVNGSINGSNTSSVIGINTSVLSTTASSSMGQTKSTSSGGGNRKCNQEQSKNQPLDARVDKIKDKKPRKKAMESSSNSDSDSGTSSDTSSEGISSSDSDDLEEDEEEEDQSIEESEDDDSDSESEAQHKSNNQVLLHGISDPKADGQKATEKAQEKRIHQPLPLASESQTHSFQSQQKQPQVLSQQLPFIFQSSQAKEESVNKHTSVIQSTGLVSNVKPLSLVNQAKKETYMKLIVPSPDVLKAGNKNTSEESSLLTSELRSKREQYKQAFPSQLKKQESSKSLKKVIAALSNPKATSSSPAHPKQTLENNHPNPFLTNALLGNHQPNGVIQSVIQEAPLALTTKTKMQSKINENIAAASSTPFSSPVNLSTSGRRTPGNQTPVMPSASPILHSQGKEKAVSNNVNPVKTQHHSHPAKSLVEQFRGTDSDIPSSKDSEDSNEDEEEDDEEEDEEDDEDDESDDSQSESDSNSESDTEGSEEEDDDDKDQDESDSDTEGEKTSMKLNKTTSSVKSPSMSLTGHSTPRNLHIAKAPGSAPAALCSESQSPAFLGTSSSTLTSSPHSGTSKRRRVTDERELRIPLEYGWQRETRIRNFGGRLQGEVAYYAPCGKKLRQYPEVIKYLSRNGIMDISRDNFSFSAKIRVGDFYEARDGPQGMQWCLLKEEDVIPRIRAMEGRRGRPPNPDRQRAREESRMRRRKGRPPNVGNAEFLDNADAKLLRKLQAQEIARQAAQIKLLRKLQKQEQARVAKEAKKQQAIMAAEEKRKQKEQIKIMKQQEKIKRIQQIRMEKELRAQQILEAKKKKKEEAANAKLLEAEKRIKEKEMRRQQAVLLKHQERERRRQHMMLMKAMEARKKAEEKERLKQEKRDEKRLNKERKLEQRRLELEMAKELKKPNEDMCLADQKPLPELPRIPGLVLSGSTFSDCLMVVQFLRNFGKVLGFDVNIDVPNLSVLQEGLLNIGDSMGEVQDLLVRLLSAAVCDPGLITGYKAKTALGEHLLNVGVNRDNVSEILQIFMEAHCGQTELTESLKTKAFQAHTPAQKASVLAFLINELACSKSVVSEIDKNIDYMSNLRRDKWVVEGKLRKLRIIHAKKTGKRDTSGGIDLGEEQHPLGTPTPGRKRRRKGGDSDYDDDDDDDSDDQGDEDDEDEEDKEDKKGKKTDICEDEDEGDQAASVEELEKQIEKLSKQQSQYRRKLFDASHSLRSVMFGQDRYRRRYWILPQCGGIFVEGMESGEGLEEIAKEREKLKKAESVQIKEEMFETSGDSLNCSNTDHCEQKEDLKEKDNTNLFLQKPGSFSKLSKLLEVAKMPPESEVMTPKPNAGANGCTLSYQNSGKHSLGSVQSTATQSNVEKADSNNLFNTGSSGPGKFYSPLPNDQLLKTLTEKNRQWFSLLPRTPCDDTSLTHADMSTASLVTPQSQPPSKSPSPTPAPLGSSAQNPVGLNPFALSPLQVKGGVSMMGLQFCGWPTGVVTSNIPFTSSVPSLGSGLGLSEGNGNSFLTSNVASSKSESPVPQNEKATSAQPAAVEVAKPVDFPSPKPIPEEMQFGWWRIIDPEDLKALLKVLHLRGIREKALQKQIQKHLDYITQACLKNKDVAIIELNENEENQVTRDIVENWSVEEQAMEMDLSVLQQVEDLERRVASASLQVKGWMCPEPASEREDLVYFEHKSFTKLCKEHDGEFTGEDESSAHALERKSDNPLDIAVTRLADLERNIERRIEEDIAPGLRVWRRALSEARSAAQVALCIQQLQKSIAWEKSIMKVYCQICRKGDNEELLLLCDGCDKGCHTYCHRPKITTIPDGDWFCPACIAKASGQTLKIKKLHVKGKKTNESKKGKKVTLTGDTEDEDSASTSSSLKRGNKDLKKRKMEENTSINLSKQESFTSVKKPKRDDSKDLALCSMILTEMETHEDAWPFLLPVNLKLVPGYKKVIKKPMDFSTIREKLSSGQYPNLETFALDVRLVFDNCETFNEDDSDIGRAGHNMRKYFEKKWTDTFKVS
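Compounds, titrated to a top concentration of 110 uM, were incubated 30 min at room temperature with preformed BAZ2B/acetyl-K14 H3 peptide complex (50 nM each). Proximity signal was measured by AlphaScreen after 20 min with beads.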
A number is an active result; 0 = inactive; ? = inconclusive; - = no result shown; [ ] = another dose, or the depositor's remark. The call rests on the fitted dose curve; in most records, active means well fitted curve in the direction sought with a large enough effect; inconclusive means small, poorly fitted or top-dose-only effect, or another doubt; inactive means no such curve, though single readings can be large; an effect the other way counts as inactive or inconclusive.

SMILES	HP1b binding inh	Sfp inh	TDP1 inh	JMJD2A Tudor	G9a block	BAZ2B block
O=C(O)[C@H]1CCCC[C@H]1C(=O)Nc1ccc(Nc2ccccc2)cc1	0	0	0	0	8.9µM	0
CCOc1ccc(CCNC(=O)c2nccnc2C(=O)O)cc1OCC	0	0	-	0	50.1µM	?
CCN(CC)S(=O)(=O)c1ccc(NN=C2CCN(C(C)C)CC2)c([N+](=O)[O-])c1	0	0	0	?	44.7µM	?
CC(C)(C)C(=O)CNCC(=O)C(C)(C)C	0	0	0	0	40µM	0
O=C(Cc1ccc(S(=O)(=O)N2CCOCC2)s1)Nc1ccc(S(=O)(=O)N2CCCCC2)cc1	0	-	-	0	44.7µM	0
CSCC[C@H](NC(=O)[C@@H]1CSC2c3ccccc3C(=O)N21)C(=O)NCc1ccco1 (some centres undefined)	0	0	0	0	0	0
CC(=NNC(=S)N1CCCCC1)c1cccc(C)n1	?	-	-	25µM	-	-
CCOc1ccc(N2CC(C(=O)Nc3cc(Cl)ccc3-n3cncn3)CC2=O)cc1 (centres undefined)	0	-	-	0	?	0
C=CCSc1nnc(C)c(/C=C/Nc2ccc(Cl)cc2)n1	0	0	0	40µM	?	0
O=c1cc(CSc2nnc(NC3CCCCC3)s2)nc2sccn12	0	0	0	0	?	0
COc1ccc(-n2c(CCc3ccccc3)nnc2SCC(=O)c2ccc(Cl)cc2)cc1	0	0	0	0	?	0
COc1ccccc1CCNC(=O)c1ccc2nc[nH]c2c1	0	0	?	0	0	50.1µM
COC(=O)C1=C(C)N(Cc2ccccc2)C(=O)N[C@H]1c1cccc(C(F)(F)F)c1	0	0	0[21 µM]	?	0	0
Cc1ccnc(NC(=O)CCS(=O)(=O)c2ccccc2)c1	0	0	0	0	79µM	0
Cc1nc2c(C)cccn2c1/C(O)=C1\C(=O)C(=O)N(CCN2CCOCC2)C1c1cccs1 (centres undefined)	0	0	0	?	20µM	?
O=C(NC1CCCCC1)c1ccc(-c2ccccc2F)o1	0	-	0	0	-	-
CC1CCCCC1NC(=O)COC(=O)c1c2c(nc3ccccc13)/C(=C\c1ccco1)CC2 (centres undefined)	?	-	-	45µM	-	-
O=C(Nc1ccc(Cl)cc1N1CCOCC1)C1CC1	0	0	0	0	0	0
COc1cc(C(=S)N2CCCC2)cc(Cl)c1OCC(=O)Nc1ccc(C)cc1C	?	?	0	?	7.9µM	?
CC1(C)Cc2nc3oc4c(SCC(N)=O)ncnc4c3cc2CO1	0	0	-	0	0	0
COC(=O)c1c(NC(=O)CN2CCC3(O)CCCCC3C2c2ccc(OC)cc2OC)sc(C)c1C (centres undefined)	?	20µM	0	?	28µM	0
CCSc1nc2sc3c(c2c(=O)n1CC)CCC3	0	0	-	0	0	0
Cc1ccc(S(=O)(=O)N(C(=O)c2ccncc2)c2ccc(OC(=O)c3ccncc3)cc2)cc1	0	0	0	0	?	0
CCC(=O)/C=C1\Sc2ccc(OC)cc2N1CC	0	50µM	0	0	50µM	0
Cc1ccc(NS(=O)(=O)c2c(C)nc3sc(C)c(C)n3c2=O)cc1F	0	-	?	0	0	0
CN(Cc1nc2ccccc2c(=O)[nH]1)Cc1nc2ccsc2c(=O)[nH]1	0	0	0	79.4µM	0	39.8µM
O=C(NCCNc1ccc([N+](=O)[O-])cc1)c1cccc(Br)c1	0	?	0	0	0	0
COc1ccc(-n2c(=O)/c(=C\c3cccs3)s/c2=C(/C#N)C(=O)N2CCN(C)CC2)cc1	0	0	0	0	50µM	0
CC(C)(C)OC(=O)NCc1nnc(C(C(=O)OCc2ccccc2)c2ccccc2)s1 (centres undefined)	-	-	0	0	-	-
Cc1ccc(NC(=S)NC(NC(=O)c2ccccc2C)C(Cl)(Cl)Cl)c(C)c1 (centres undefined)	0	0	0	0	?	0
